D3 ag – activates the human D3 dopamine receptor | D3R DiscoveRx beta-arrestin cells, luminescence, 90 min | AID 652048 | max activation, % | 0.58% of 410,000 active | P35462; in the data active means max activation above about 30%; further: 0% is about no effect
Target sequence (P35462 whole entry, looked up): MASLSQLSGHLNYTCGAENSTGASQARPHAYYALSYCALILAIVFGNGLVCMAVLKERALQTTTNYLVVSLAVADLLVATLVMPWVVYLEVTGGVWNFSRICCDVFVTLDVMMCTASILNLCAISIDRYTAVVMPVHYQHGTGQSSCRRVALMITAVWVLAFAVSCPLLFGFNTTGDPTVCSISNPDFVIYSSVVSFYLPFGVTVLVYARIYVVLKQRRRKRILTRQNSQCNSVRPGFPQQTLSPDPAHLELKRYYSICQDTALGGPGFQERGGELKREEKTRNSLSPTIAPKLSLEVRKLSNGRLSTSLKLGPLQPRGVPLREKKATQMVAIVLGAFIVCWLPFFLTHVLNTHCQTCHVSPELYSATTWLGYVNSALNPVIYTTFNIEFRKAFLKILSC
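Cells at 1500/well, incubated overnight, then treated with pinned compounds (dopamine as control) for 90 min at 37 degrees C. DiscoveRx reagent added for 30 - 60 minutes at room temperature; luminescence read.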
DRD3 antagonist – D3 dopamine receptor (human) antagonism; D3R cells, DiscoveRx beta-arrestin luminescence, antagonist mode; hits give low values; 2.5% of 360,000 active; AID 652054; max response, negative = inhibition, %; P35462; in the data active means max response below about -50%; inconclusive means no clear call, values can overlap the other calls; further: on the % scale 0 is the no-effect control and ±100 the full control effect
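Cells plated overnight at 1500 cells/well, then exposed to library compounds with dopamine controls for 90 minutes at 37 degrees C. DiscoveRx reagent added for 30–60 minutes at room temperature; luminescence read, quantitative HTS format.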
Nrf2 activator – activates Nrf2 signaling. AREc32 ARE-luciferase reporter (MCF7-derived line), luminescence, 24 h. Potency, µM (titrated, usually from 46.1 µM), without a hit: at the highest dose activation, most hits filed as activators. 0.31% of 410,000 active. AID 624171; further: potency means the concentration at half of the fitted maximal effect; % of control where 0% means no effect; nearly all actives have a fitted effect of over 65% in size
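Quantitative high-throughput format: AREc32 reporter cells, 1000 per well, received compound by pin transfer and were incubated 24 hr at 37 deg C, 5% CO2, before Steady-Glo luminescence detection.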
Glioma ERSR ind – inducers of ER stress response in human glioma cells. U87-MG GRP78 promoter luciferase reporter, 16 h. Potency, µM, inactives show top-dose activation, actives largely listed as activators. 0.02% of 420,000 active. AID 602332; further: potency means the concentration at half of the fitted maximal effect; series mostly up to about 76 µM; % of control where 0% means no effect; nearly all actives have a fitted effect of over 35% in size
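ERSR induction read as luciferase luminescence (Bright-Glo, 10 min at room temperature) in stably transfected human U87-MG glioma cells exposed to compounds for 16 h, using GRP78 as sensor.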
Active calls of the source: *; u = inconclusive; x = not tested or not shown; ! = a repeat was not active. Only some compounds are listed: those with a hit (about 3% of all), similar ones and a draw of the others. Unless noted, the call rests on the fitted dose curve; in most records, active means well fitted curve in the direction sought with a large enough effect; inconclusive means small, poorly fitted or top-dose-only effect, or another doubt; inactive means no such curve, though single readings can be large; an effect the other way counts as inactive or inconclusive.

SMILES | D3 ag | DRD3 antagonist | Nrf2 activator | Glioma ERSR ind
Cc1oc2ccc(O)cc2c1C(=O)c1ccc([N+](=O)[O-])cc1 | 3 | 0 | 7% | 1%
O=C(C1CCN(S(=O)(=O)c2cccc3nsnc23)CC1)N1CCn2c1nc1ccccc12 | -22 | -101* | -1% | -4%
CC1(C(=O)NC2CCN(Cc3ccccc3)CC2)CCN1Cc1ccc(OC(F)(F)F)cc1 (configuration not stated) | -13 | -65* | 2% | 0%
COc1ccc(-c2cc3ccc(OCc4nn[nH]n4)cc3oc2=O)cc1OC | 0 | -12 | 0% | -2%
O=C(NC(c1ccc(Cl)cc1)c1cccnc1)C1CCN(CCOc2ccc(Cl)cc2Cl)CC1 (configuration not stated) | -19 | u | 0% | -7%
CC(CCc1ccccc1)NC(=O)CN1CCN(Cc2ccc(Cl)cc2)C1=O (configuration not stated) | -1 | -9 | -1% | -5%
NC(=O)CC[C@@H]1NC(=O)[C@H](Cc2ccccc2)NC(=O)[C@H](Cc2ccc(O)cc2)NC(=O)CCSSC[C@@H](C(=O)N2CCC[C@H]2C(=O)N[C@@H](CCCN=C(N)N)C(=O)NCC(N)=O)NC(=O)[C@H](CC(N)=O)NC1=O | -7 | x | x | x
O=C(NCCN1CCN(c2ccccc2)CC1)c1cccn2c(=O)c3ccccc3nc12 | 0 | 10 | 0% | -5%
O=C(NCc1ccc(F)cc1)Nc1nnc([C@@H]2C[C@H](O)[C@@H](CO)O2)s1 | -9 | 0 | 0% | -1%
CCOC(=O)c1cnc(N)nc1-c1ccccc1 | -8 | -8 | 0% | -6%
Nc1nonc1N/N=C/c1c(O)ccc2ccccc12 | 3 | -1 | 7.9µM* | 6%
O=C(O)c1cc([N+](=O)[O-])c(Sc2nc3ccccc3[nH]2)c([N+](=O)[O-])c1 | 1 | -8 | u | -4%
COc1cc(CN2CCC(C)CC2)ccc1OCc1ccccc1 | -25 | u | 5% | 0%
CCOc1ccccc1NC(=O)NCCN1CCCCC1 | -10 | u | 0% | -2%
COc1ccccc1OCCCCN1CCN(C(c2ccccc2)c2ccccc2)CC1 | -34 | -84* | 6% | -5%
O=[N+]([O-])c1cccc(/C=N\N=C2c3ccccc3-c3ccccc32)c1O | -13 | -74* | 4% | 0%
COc1ccc2c(c1)CCc1cnc(-n3ncc(C(=O)NC4CCOC4)c3C3CC3)nc1-2 (configuration not stated) | x | x | x | -3%
CCN(CC)CCOc1ccc(/C(=C(/Cl)c2ccccc2)c2ccccc2)cc1 | x | -66*! | 12% | -4%
COc1cc(-c2c(C#N)c(N)nc3c2c(C)nn3-c2ccc(C)c(C)c2)cc(OC)c1OC | 60* | 6 | 8% | -3%
CCN1C/C(=C/c2cccc([N+](=O)[O-])c2)C(=O)/C(=C/c2cccc([N+](=O)[O-])c2)C1 | -8 | -30 | 13µM* | -14%
Cc1ccc(Sc2c([N+](=O)[O-])c(=O)n(C)c3ccccc23)cc1 | -27 | -72* | 4% | u
CC[C@H]1OC(=O)[C@H](C)[C@@H](O[C@H]2C[C@@](C)(OC)[C@@H](O)[C@H](C)O2)[C@H](C)[C@@H](O[C@@H]2O[C@H](C)C[C@H](N(C)C)[C@H]2O)[C@](C)(O)C[C@@H](C)[C@@H]2N[C@@H](COCCOC)O[C@@H]([C@H]2C)[C@]1(C)O | -8 | x | x | x
O=C(Nc1c(Cl)cccc1Cl)Oc1cccc2cccnc12 | 2 | -52* | -2% | -3%
Cc1ccc2oc(=O)c3cnn(CC(=O)NCCCOC(C)C)c3c2c1 | 2 | -84* | 0% | -3%
O=[N+]([O-])c1cnc2ccccc2c1 | -24 | -16 | 11% | -3%
SMILES | D3 ag | DRD3 antagonist | Nrf2 activator | Glioma ERSR ind
CN(C)c1ccc(/C=C/c2ccnc3ccc(-c4ccccc4)cc23)cc1 | x | x | x | -1%
Cc1ccccc1OCC(O)CN1CCC(C)CC1 (configuration not stated) | -12 | -60* | 0% | -4%
COc1ccc(-c2nc(CN3CCN(C(=O)c4ccco4)CC3)c(C)o2)c(F)c1 | 35* | 20 | 0% | -2%
Cc1cc(C)c(C(N)=O)c(SCC(=O)c2ccc(Cl)cc2)n1 | 1 | -60* | 5% | 4%
C/C(CCN1CCc2nc(-c3ccccc3)c(-c3ccccc3)cc2C1)=N\OC[C@@H](O)[C@@H]1O[C@@H]2OC(C)(C)O[C@@H]2[C@H]1O | x | x | x | -2%
Cc1ccc(S(=O)(=O)c2nc(S(=O)(=O)c3ccc(C)cc3)c(N3CCN(CCO)CC3)s2)cc1 | -18 | -92* | 29% | -4%
COc1ccc(O)c(/C=N/Nc2nc(Nc3ccccc3)nc(-n3nc(C)cc3C)n2)c1 | -39 | -117* | -3% | 0%
CC1(C)OC(=O)C2(Cc3ccc(Cl)cc3N3CCCCC32)C(=O)O1 (configuration not stated) | x | x | x | -3%
O=C(Nc1ccc(Cl)cc1Cl)c1cccc(N2C(=O)C=CC2=O)c1 | -6 | -85* | 9% | -18%
Cc1oc(-c2ccccc2NC(=O)c2ccccn2)nc1CNC(=O)c1cccc(C#CC(C)(C)O)c1 | x | x | x | 5%
CCCc1cc(=O)oc2c3c(cc(OCC(=O)NCCN4CCOCC4)c12)OC(C)(C)CC3 | -48 | -56* | 4% | 1%
COC(=O)c1cc(CNC(=O)c2ccncc2)cc(NC(=O)c2ccccc2Cl)c1 | x | x | x | -3%
O=[N+]([O-])c1ccc(O)c2cccnc12 | -3 | -26 | 3% | -2%
CC[C@@H](C(=O)O)[C@@H]1O[C@@H]([C@@H](C)[C@H](O)[C@H](C)C(=O)[C@H](CC)[C@H]2O[C@]3(C=C[C@@H](O)[C@]4(CC[C@@](C)([C@H]5CC[C@](O)(CC)[C@H](C)O5)O4)O3)[C@H](C)C[C@@H]2C)[C@@H](C)C[C@@H]1C | 54* | x | x | x
CCCC(=O)NC(=S)c1c(C)n(C)n(-c2ccccc2)c1=O | 38* | 72 | 0% | -1%
CCN1CCN(C(=O)c2cnn3c(C(F)F)cc(-c4ccc(C)cc4)nc23)CC1 | 4 | -56* | 1% | -2%
CCOC(=O)NC(NCCc1ccccc1)(C(F)(F)F)C(F)(F)F | 31* | -6 | -1% | -2%
COc1cc(C)c(/C=C(\C#N)C(=O)Nc2ccc(C)cc2)cc1C(C)C | -43 | u | 0% | -2%
Cc1ccc(CS(=O)(=O)c2ncc(Cl)c(C(=O)Nc3nc4ccc(C)cc4s3)n2)cc1 | -13 | x | 14% | -6%
CC(C)Oc1ccc(OCCCN2CCCCCC2)cc1 | -7 | -84* | 0% | -5%
CCOCCCNCc1cc(Br)ccc1OCc1ccccc1 | -25 | -26 | -1% | -4%
COc1ccc(C(CC(=O)Nc2cc(Cl)c(OC)cc2OC)N2Cc3ccccc3C2=O)cc1 (configuration not stated) | 47* | x | 2% | -1%
Cc1ccc(-c2nn(-c3ccc(F)cc3F)c3c2cnc2ccc(F)cc23)cc1 | 3 | x | -1% | -5%
Cc1cc2c(c(-c3nc4ccccc4s3)c1)OC(CNC(=O)c1occc1C)C2 (configuration not stated) | x | x | x | -2%
CC(C)N1CC(C(=O)Nc2ccc(F)c(Cl)c2)CC1=O (configuration not stated) | 4 | 9 | 0% | -3%
CN(C)c1ccc(/C=C/c2ccnc3c(Cl)cccc23)cc1 | x | x | x | -4%

Compound activity: PubChem, National Center for Advancing Translational Sciences (NCATS)
